# High-throughput results: PubChem BioAssay, National Center for Advancing Translational Sciences (NCATS)
# TDP1 block: qHTS Assay for Inhibitors of Tyrosyl-DNA Phosphodiesterase (TDP1) | recombinant TDP1, AlphaScreen DNA substrate cleavage | Potency, µM (top dose mostly 130 µM), for the others: at the highest dose activity change, negative = inhibition, most hits filed as inhibitors | Tyrosyl-DNA phosphodiesterase 1 (Homo sapiens), Q9NUW8 | hit rate 0.28% among 350,000 | AID 485290, 2010; note: potency is the fitted concentration of half-maximal effect; % is set by controls: 0 for no effect and ±100 for the full control effect; nearly all actives have a fitted effect of over 40% in size
# Target sequence (Q9NUW8 whole entry, looked up): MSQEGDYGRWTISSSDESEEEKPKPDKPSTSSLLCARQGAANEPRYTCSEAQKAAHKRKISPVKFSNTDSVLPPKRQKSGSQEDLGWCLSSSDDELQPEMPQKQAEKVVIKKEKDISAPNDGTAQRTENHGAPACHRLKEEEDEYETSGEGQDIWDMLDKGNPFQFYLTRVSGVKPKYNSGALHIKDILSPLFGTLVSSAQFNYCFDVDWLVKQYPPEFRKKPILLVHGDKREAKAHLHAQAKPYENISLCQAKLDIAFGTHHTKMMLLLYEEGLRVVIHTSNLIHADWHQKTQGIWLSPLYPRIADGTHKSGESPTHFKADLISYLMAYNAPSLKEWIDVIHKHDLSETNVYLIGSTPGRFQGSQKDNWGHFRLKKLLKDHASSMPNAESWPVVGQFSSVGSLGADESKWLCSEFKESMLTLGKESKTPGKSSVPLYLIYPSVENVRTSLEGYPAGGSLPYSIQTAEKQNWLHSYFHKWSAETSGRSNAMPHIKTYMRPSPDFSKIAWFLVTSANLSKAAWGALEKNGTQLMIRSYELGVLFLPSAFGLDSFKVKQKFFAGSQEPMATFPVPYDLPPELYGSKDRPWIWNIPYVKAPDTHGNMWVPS
#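 Here, a 5' biotin and 3' phosphotyrosine-FITC DNA oligonucleotide reports Tdp1 activity: intact substrate bridges AlphaScreen beads, while cleavage leaves a 3' phosphate and drops signal. All incubations at room temperature.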
# DT40 TDP1 no CPT: qHTS for Inhibitors of human tyrosyl-DNA phosphodiesterase 1 (TDP1): qHTS in cells in absence of CPT; DT40 Tdp1-/- hTDP1 cells, no CPT, ATP luminescence, 48 h; Potency, µM (series often up to 46.2 µM), for inactives: at the highest dose activity change, negative = growth inhibition, usual class: inhibitors; hit rate 15% among 420,000; note: potency is the fitted concentration of half-maximal effect; % is set by controls: 0 for no effect and ±100 for the full control effect; nearly all actives have a fitted effect of over 55% in size
#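 Luminescent ATP content (CellTiter-Glo) served as the growth readout. Knockout chicken DT40 cells expressing human TDP1 were exposed to compounds without camptothecin for a minimum 48 hr at 37 °C.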
# miR-21 reporter: qHTS Assay for Modulators of miRNAs and/orActivators of miR-21; Potency, µM (doses to about 38.3 µM), without a hit: at the highest dose activity change, positive = activation, actives largely listed as activators; HeLa miR-21 FLuc reporter, luciferase, 48 h; 340,000 tested, under 10 active; AID 2288, 2010;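 note: % of control where 0% means no effect; miR-21 action dims this reporter so a rising signal means less miR-21 action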
#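 Using DMEM plus 10% FBS, HeLa miR-21-FLuc cells are incubated with test compounds (final up to about 40uM) for 48 hours; firefly luciferase signal is then imaged following reagent-mediated lysis.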
# uPA generation: qHTS for Inhibitors of Cell Surface uPA Generation. hit rate 0.31% among 330,000. Potency, µM (top dose mostly 38.3 µM), for inactives: top-dose activity change, negative = inhibition, hits mostly inhibitors. cell surface uPA generation assay, qHTS. AID 540303, 2011; active = well fitted inhibition curve with a large enough effect; inconclusive = small, poorly fitted or top-dose-only effect; inactive = no such curve, though single readings can be large or run the other way; tested in mouse RAW 264.7 cells; note: potency is the fitted concentration of half-maximal effect; % is set by controls: 0 for no effect and ±100 for the full control effect; nearly all actives have a fitted effect of over 55% in size
# TDP1 cell CPT: qHTS for Inhibitors of human tyrosyl-DNA phosphodiesterase 1 (TDP1): qHTS in cells in presence of CPT; Potency, µM (series often up to 46.2 µM), for inactives: at the highest dose activity change, negative = growth inhibition, hits mostly inhibitors; hit rate 12% among 420,000; chicken DT40 Tdp1-/-;hTDP1 cells + 20 nM CPT, ATP luminescence, 48 h; note: potency is the fitted concentration of half-maximal effect; % is set by controls: 0 for no effect and ±100 for the full control effect; nearly all actives have a fitted effect of over 55% in size
#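 Cell growth measured by CellTiter-Glo luminescence after a minimum 48 h, 37 C compound exposure with 20 nM CPT in Tdp1-knockout DT40 cells stably expressing hTDP1, seeded 400/well; qHTS titration format.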
# * = called active by the depositor; ? = inconclusive; nt = no result shown; ! = a repeat was not active; [ ] = remark or other dose. Compounds with a hit are over-represented: about 16% of the library has one in this group of screens. Unless noted, calls come from the whole dose curve; as a rule, active = well fitted curve in the direction sought with a large enough effect; inconclusive = small, poorly fitted or top-dose-only effect, or another doubt; inactive = no such curve, though single readings can be large; an effect the other way counts as inactive or inconclusive.
SMILES,TDP1 block,DT40 TDP1 no CPT,miR-21 reporter,uPA generation,TDP1 cell CPT
CN1CCC(=C2c3ccccc3Sc3ccccc32)CC1,11.0%,18.4µM*,nt,?,7.31µM*
COc1ccc(S(=O)(=O)/N=C2\C=C(Nc3ccc(O)cc3)C(=O)c3ccccc32)cc1,10.2%,1.46µM*,?,-5.9%,0.82µM*
CC(=O)O[C@@]1(C(C)=O)CCC2C3C=C(C)C4=CC(=O)CCC4(C)C3CCC21C (some centres not stated),9.0%[56.1 µM],-14.5%,nt,nt,-6.0%
O=C(Nc1ccc(Br)cn1)c1ccc(Cl)s1,6.0%,18.4µM*,-26.7%,0.1%,?
CCC12CN(C(=O)c3ccc(C)cc3)CC(CC)(CN(C(=O)c3ccc(C)cc3)C1)C2=O,0.0%,?,-3.7%,4.9%,-6.1%
O=C(CSc1nc2ccccc2o1)Nc1nccs1,6.3%,9.5%,-35.7%,2.1%,-0.6%
CCOc1ccc(NC(=O)CSc2nc3nc(C)c(Cc4ccccc4)c(C)n3n2)cc1,7.8%,?,2.6%,nt,?
CC(C)(C)c1nnc2sc(SC/C(O)=C(\C#N)c3nc4ccccc4[nH]3)nn2c1=O,3.0%,?,2.1%,-0.1%,-24.1%
O=c1[nH]c2cc3ccccc3cc2nc1-c1nnnn1Cc1ccccc1,nt,23.1µM*,nt,nt,?
O=C(N/N=C/c1ccc(Cl)cc1)c1n[nH]c2c1CCCC2,nt,0.92µM*,-14.4%,-5.3%,0.581µM*
S=C(Nc1ccccc1)N1CCC(Cc2ccccc2)CC1,nt,3.66µM*,11.8%,-4.9%,4.11µM*
CCSc1nnc(NC(=O)C2CCN(C(=O)c3ccco3)CC2)s1,nt,-8.9%,nt,nt,-8.1%
CCOC(=O)Cn1cnc2c(nnn2-c2cccc(OC)c2)c1=O,nt,2.4%,-1.1%,-2.9%,2.2%
Cc1noc(/C=C/c2ccc(-c3ccccc3Cl)o2)c1[N+](=O)[O-],4.7%,?,-8.5%,0.0%,-27.8%
CCOC1=C2[C@H](c3ccccc3Cl)N(S(=O)(=O)c3ccc(C)cc3)C[C@H]2C(C#N)(C#N)C(C#N)(C#N)C1,nt,9.2µM*,nt,nt,4.61µM*
Cc1ccc([C@@H]2[C@@H]3C(=O)N(C)C(=O)[C@@H]3[C@]3(C)C(=O)N(Cc4ccc(-c5ccccc5)cc4)CC(=O)N23)o1,nt,-8.8%,-0.1%,8.1%,?
O=C(CN1CCN(c2ccc(O)cc2)CC1)Nc1cc(S(=O)(=O)N2CCCC2)ccc1Cl,7.4%,18.4µM*,-7.5%,-24.1%,?
C[C@H](NC(=O)c1ccc(C(C)(C)C)cc1)C(=O)N1CCN(C/C=C/c2ccccc2)CC1,3.6%,20.6µM*,nt,?,?
COc1ccc(CCn2c(=S)[nH]c(=O)c3nccnc32)cc1OC,0.0%,3.16µM*,nt,nt,6.31µM*
CN1C(C(=O)Nc2ccc(F)cc2F)=CC(c2ccc3c(c2)OCO3)=NS1(=O)=O,0.0%,?,-2.4%,nt,?
Cc1ccc(-c2nnc(SCC(=O)NCCC(C)C)nc2-c2ccc(C)cc2)cc1,7.9%,13µM*,?,nt,5.8µM*
CCCCN(CCCC)S(=O)(=O)c1ccc2oc(C(=O)NCc3ccc(C)cc3)c(C)c2c1,5.2%,13µM*,13.8%,nt,8.2µM*
CN(NC(=O)NN)c1ncc(C(F)(F)F)cc1Cl,5.9%,4.8%,1.8%,2.3%,-2.8%
Cc1ccc(-c2csc(NCCn3c(-c4ccncc4)nc4ccccc43)n2)cc1,nt,23.1µM*,17.6%,-21.5%,?
CCOC(=O)c1c(Nc2cccc(C)c2)nnc(-c2ccccc2)c1-c1ccccc1,nt,16.4µM*,?,nt,?
SMILES,TDP1 block,DT40 TDP1 no CPT,miR-21 reporter,uPA generation,TDP1 cell CPT
COc1ccc(-n2c(SC)nc3sc4c(c3c2=O)CCN(C)C4)cc1,nt,11.6µM*,2.1%,5.0%,?
CC1CCN(C2=NC(=O)/C(=C/c3cccc(O)c3)S2)CC1,nt,?,-34.6%,-2.6%,?
Cc1ccc(NC(=O)C(=O)NCC(c2cccnc2)N2CCN(Cc3ccccc3)CC2)cc1F (configuration not stated),5.2%,5.8µM*,-1.4%,nt,7.31µM*
CCc1nnc(NC(=O)CSc2nccn2-c2cc(C)cc(C)c2)s1,5.2%,16.4µM*,3.7%,?,23.1µM*
CCn1c(SCc2ccc(Cl)cc2)nc2nc3c(cc2c1=O)CCCC3,0.6%,?,-8.2%,2.3%,?
CC(C)Cn1c(N)c(C(=O)COC(=O)c2ccc(Br)cc2)c(=O)n(C)c1=O,-0.5%,23.1µM*,nt,-9.3%,?
CCn1c2ccc(F)cc2c2nnc(SCCN3CCCCC3)nc21,0.0%,16.4µM*!,-11.5%,-5.8%,?
COc1ccc(N(CC(=O)Nc2ccc(OC)c(Cl)c2)S(=O)(=O)c2c(C)noc2C)cc1,2.8%,20.6µM*,11.8%,-4.4%,20.6µM*
COc1cc(-c2ccno2)ccc1S(=O)(=O)N1CCN(c2ccc(F)cc2)CC1,8.3%,7.31µM*,9.6%,nt,?
CC(C)OP(=O)(OC(C)C)C(Nc1ccc(C(=O)O)cc1)c1ccccc1 (configuration not stated),0.0%,17.6%,-1.6%,17.6%,-17.8%
C[C@@H]1COc2cccc(N3CCN(Cc4ccccc4F)CC3)c2S(=O)(=O)N1,nt,-4.2%,nt,nt,-8.0%
Cc1ccc(N(CC(=O)NC(C)c2ccccc2)S(=O)(=O)c2c(C)n[nH]c2C)cc1 (configuration not stated),0.4%,-25.6%,1.6%,-0.1%,-24.7%
Cc1nc(N)[nH]c(=O)c1CCCNc1ccc(CCCCC2(CCl)OCCO2)cc1,nt,?,nt,2.3%,18.4µM*
CCOc1ccc(S(=O)(=O)Nc2c(C)n(C)n(-c3ccccc3)c2=O)cc1,nt,-6.0%,-0.3%,2.4%,-3.1%
Cc1ccc(CSc2nc3cccnc3n2Cc2ccc(C(=O)NCCc3cccs3)cc2)cc1,7.5%,18.4µM*,?,nt,18.4µM*
COc1ccc(/C=N/NC(=O)C2C(=O)NCC2c2ccccc2)c(OC)c1 (configuration not stated),0.0%,-12.7%,-7.1%,9.1%,-8.0%
Cc1cccc(C(=O)N[C@H](C(=O)Nc2ncc(C)s2)C(C)C)c1,-2.6%,?,9.7%,-11.7%,?
O=C1C2C3CCC(O3)C2C(=O)N1c1nccs1 (configuration not stated),nt,-11.1%,nt,-7.2%,-3.5%
